Sampled rows, rich in hits. Any-hit rate of the full collection: about 0.93%.
CDC25B CDK2 inh – primary biochemical HTRF screen for blockers of M-phase inducer phosphatase 2 binding to CDK2/cyclin A; actives 0.72% (n = 94,000); z-score (no concentration beside the values); HTRF CDC25B-CDK2/CyclinA binding, anti-His/anti-Flag; active compounds read high; in the data active = z-score above about 3.2
TAR Tat displ – TAR RNA-Tat peptide displacers, HIV-1, primary screen, biochemical, FRET, FAM/TAMRA-labeled Tat; z-score (no concentration beside the values); actives 0.6% (n = 100,000); HIV-1 TAR RNA, Tat peptide displacement FRET; active compounds read high; active = z-score of 3 or more in at least 2 runs
The depositor's hits bear a star; . = no result given; ! = not confirmed by another sample.

SMILES	CDC25B CDK2 inh	TAR Tat displ
O=C(O)c1cccc(Nc2cc(N3CCOCC3)c3noc4c3c2C(=O)c2ccccc2-4)c1	-0.18	7*
COc1ccc(-c2nc3c(c(=O)[nH]2)Cc2cc(Br)cc(OC)c2O3)cc1OC	-0.88	12.7*
CC1=NN(c2nc(-c3ccc(Cl)cc3)cs2)C(=O)/C1=C\c1ccc2c(c1)OCO2	6.93*	.
COc1ccc2ccccc2c1C1CC(=O)N2CN(C3CCCCC3)CSC2=C1C#N (stereo unspecified)	6.11*	-1.61
COc1ccc2ccccc2c1C1CC(=O)N2CN(Cc3ccccc3)CSC2=C1C#N (stereo unspecified)	5.38*	1.59
Cc1[nH]n2c(=O)cc(CSc3nnnn3-c3ccccc3)nc2c1-c1ccc(Cl)cc1	-2.16	23.5*
COc1ccc(C(=O)CSc2ccc(-c3cccs3)nn2)cc1	.	0.45
CC(=O)NCCNC(=O)c1ccc(NC2=NC3CS(=O)(=O)CC3S2)cc1 (stereo unspecified)	.	11.2*
Nc1ccc2nc(SCC(=O)Nc3ccc4nc(SCC(=O)NC5CC5)sc4c3)sc2c1	19.1*	.
Cc1c(C(=O)O)sc2ncnc(N3CCC(c4ccccc4)C3)c12 (stereo unspecified)	.	0.4
O=C1CSc2ccc(S(=O)(=O)N3CCN(C4CCCCC4)CC3)cc2N1	.	2.89
N#CC1=C2SCN(C3CCCCC3)CN2C(=O)CC1c1ccc(F)cc1 (stereo unspecified)	0.26	1.45
O=c1[nH]nc2c3cc(F)ccc3n(Cc3ccccc3)cc1-2	-1.09	3.16*
CN1CCN(c2ccc(CNC(=O)C3=Cc4ccccc4OC3)cc2)CC1	-1.06	.
O=C(NC1CCCC1)c1ccc2c(Cl)c3c(nc2c1)CCC3	-0.81	-0.36
CNCCCCc1cnc(C)c2[nH]c3ccccc3c12	.	5.02*
CN1C(C(=O)NCc2cccs2)=CC(c2cccs2)=NS1(=O)=O	-1.94	1.35
CCCCCC1OCC(C)(C(=O)O)CO1 (stereo unspecified)	1.35	.
CCOC(=O)c1ccc(NC2=C(N3CCCCC3)C(=O)c3ccccc3C2=O)cc1	17.2*	.
CC(C)c1nn2c(=O)cc(COC(=O)CSc3ccccc3)nc2s1	.	-0.22
CCn1c2ccccc2c2nnc(NCCc3cc(OC)ccc3OC)nc21	0.45	1.61
CCN(CC)C(=O)c1oc2ccccc2c1NC(=O)C(C)(C)C	.	0.42
O=C1C(Nc2ccc(F)cc2)=C(N2CCCCC2)C(=O)c2ccccc21	8.02*	.
O=C1c2ccccc2-c2onc3c(N4CCOCC4)cc(Nc4ccc5c(c4)OCO5)c1c23	0.7	-0.81
CCN(CC)C(=O)c1oc2ccccc2c1NC(=O)c1ccc2c(c1)OCO2	.	7.04*
SMILES	CDC25B CDK2 inh	TAR Tat displ
CC(Oc1ccc(O)cc1)(P(=O)(O)O)P(=O)(O)O	.	26.3*
CCCN1CCN(S(=O)(=O)c2ccc3[nH]c(=O)ccc3c2)CC1	.	2.98
COc1ccccc1N1CCN(c2nnc(Cc3ccncc3)c3ccccc23)CC1	-1.4	0.36
CC(C)C1c2cccn2CCN1C(=O)NC1CCCCC1 (stereo unspecified)	.	-0.34
CSc1ccc(C2CC(=O)N3CN(c4ccccc4)CSC3=C2C#N)cc1 (stereo unspecified)	4.07*	-1.24
COc1ccc(C2NC(=O)NC(O)(C(F)(F)F)C2C(=O)c2ccc(Br)cc2)cc1 (stereo unspecified)	0.1	.
COc1cc(-c2nc(-c3ccc(Cl)cc3)no2)cc(OC)c1OC	-0.55	.
Cc1nnc2c(Nc3ccc(Cl)c(C(=O)O)c3)nc3ccccc3n12	-0.81	0.22
O=C(NC1CCCC1)c1cc(NS(=O)(=O)c2ccc(F)cc2)ccn1	.	-0.53
C1=CC(=C2SCCS2)C=C1	-2.59	.
COc1cscc1C(=O)Nc1cc(C(F)(F)F)cc(C(F)(F)F)c1	-0.73	.
CCn1c2ccccc2c2cc(CN3CCN(Cc4cccc([N+](=O)[O-])c4)CC3)ccc21	2.66	.
Cc1cc(C)c2nc(C)cc(Nc3ccc(N(C)C)cc3)c2c1	-2.83	3.65
Cc1ccc(CS(=O)(=O)c2cccs2)cc1	-0.73	.
O=S1(=O)C[C@H](NCCc2ccc(F)cc2)[C@@H](S(=O)(=O)c2ccc(Cl)cc2)C1	0.54	-0.69
CC1=C(C(=O)OCC2CCCO2)C(c2ccccc2C)C2=C(CC(C)(C)CC2=O)N1 (stereo unspecified)	-5.53	5.05*
CC1(C(=O)NC2CCCCC2)Cn2c(cc3occc32)C(=O)N1CCN1CCOCC1 (stereo unspecified)	.	4.03*
Fc1ccc(NC(c2ccccc2)c2nnc(-c3ccccc3F)o2)c(F)c1 (stereo unspecified)	-1.45	0.8
Cc1ccc2c(c1)S/C(=C\c1sc3ccccc3[n+]1C)N2CCO	2.44	7.9*
O=C(c1ccco1)N1CCN(S(=O)(=O)c2ccccc2)CC1	-0.89	0.56
O=C(CSc1n[nH]c(-c2ccco2)n1)c1c[nH]c2ccccc12	-1.47	2.51
O=C1C2C(c3ccccc3)OC3(C(=O)c4ccccc4C3=O)C2C(=O)N1c1ccc(F)c(Cl)c1 (stereo unspecified)	0.7	1.43
COCCNC(=O)CCc1nc2sc3c(c2c(=O)[nH]1)CCCCC3	.	0.44
CCOC(=O)N1CCN(c2cc(NCCCC(=O)O)c3c4c(onc24)-c2ccccc2C3=O)CC1	-0.95	0.69
CC1=NN(c2ccccc2)C(=O)/C1=C1/C(=O)N(c2ccccc2)N=C1C	1.06	.
SMILES	CDC25B CDK2 inh	TAR Tat displ
Cc1cc(C)n2c(n1)nc1ccccc12	-2.13	.
CCOC(=O)c1c(S(=O)(=O)N2CCCC(C(=O)NC3CC3)C2)c(C)n(CC)c1C (stereo unspecified)	.	2.47
Cc1cccc(N2CSC3=C(C#N)C(c4ccccc4)CC(=O)N3C2)c1 (stereo unspecified)	5.25*	-1.13
Cc1cc(-c2ccc(S(=O)(=O)Nc3cccc(Br)c3)o2)n[nH]1	.	1.56
N#CC1=C2SCN(Cc3ccco3)CN2C(=O)CC1c1ccc(OCc2ccccc2)cc1 (stereo unspecified)	-1.75	0.22
COc1ccc2c(c1)OCC(Cc1ccc(OC)c(OC)c1)C2=O (stereo unspecified)	.	14.3*
COc1cccc(C2CC(=O)N3CN(Cc4ccccc4)CSC3=C2C#N)c1OC (stereo unspecified)	5.55*	-0.36
CCOC(=O)N1CCN(c2cc(NCC(=O)O)c3c4c(onc24)-c2ccccc2C3=O)CC1	3.17*	-6.15
O=C(Nc1ncc([N+](=O)[O-])s1)c1csnn1	-0.96	1.57
CCOC(=O)C1CCN(c2cc(NCCOC)c3c4c(onc24)-c2ccccc2C3=O)CC1	-1.3	1.31
N#CC1=C2SCN(C3CCCC3)CN2C(=O)CC1c1ccc(Cl)cc1 (stereo unspecified)	0.82	0.27
CN(C)CCCNc1cc(N2CCN(c3ccc(F)cc3)CC2)c2noc3c2c1C(=O)c1ccccc1-3	7.4*	27.8*
COc1cc(OC)cc(C(=O)Nc2nc3c(s2)CCc2ccccc2-3)c1	-2.35	.
COc1ccc(-c2nc3n(c2C(=O)NC2=NCCS2)CCS3(=O)=O)cc1	0.54	-0.91
COc1ccc(-c2nc(-c3cc(OC)c(OC)cc3OC)[nH]c2-c2ccc(OC)cc2)cc1	1.28	.
O=C(O)CN(CCN(CC(=O)O)Cc1ccccc1O)Cc1ccccc1O	.	2.22
COc1cc(C2CC(=O)Nc3nc(N)[nH]c(=O)c32)ccc1O (stereo unspecified)	-1.86	-1.22
O=c1[nH]c(SC/C=C/c2ccccc2)nc2c1cnn2-c1ccccc1	.	0.95
CCOc1ccc(N2CSC3=C(C#N)C(c4ccco4)CC(=O)N3C2)cc1 (stereo unspecified)	5.09*	-1.81
COc1cccc(-n2c(=O)[nH]c3c(oc4ccccc43)c2=O)c1	-0.65	0.5
CCCCSc1nnc(-c2nonc2NC(C)=O)n1CC	-1.07	0.8
CC1CCN(c2cc(NCCCN(C)C)c3c4c(onc24)-c2ccccc2C3=O)CC1	1.79	16.2*

Screens deposited in PubChem BioAssay by Center for Chemical Genomics, University of Michigan.
